Reference: PubChem BioAssay (NCI)
This is part of a sample that, as a whole, favours compounds with a hit. Of some 83,000 tested, about 20% had one in any assay.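 Growth was measured after 48 h exposure to one concentration of compound in 96-well plates. Values under 10 count as active.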 Active and inactive are the calls of the source.

tested on: HL-60(TB) leukemia; assay: NCI-60 one-dose screen, 48 h (100 = growth as untreated, 0 = no growth, -100 = all killed); conditions: 10 µM unless noted

Row | SMILES | growth
1 | CCCC(=O)NC(c1ccc2c(c1)OCO2)c1cc(Cl)c2cccnc2c1O (centres undefined) | -19.5% (active)
2 | COc1ccc(C(=O)N2c3ccccc3Sc3ccccc32)c(F)c1 | 15.4% (inactive)
3 | Cc1cc(C#Cc2ccc(C(C)(C)C)cc2)ccc1-n1c(/C=C/c2c(Cl)cccc2Cl)nc2ccccc2c1=O | 99.6% (inactive)
4 | CC(=O)OCC(OC(C)=O)C(OC(C)=O)C(OC(C)=O)C(OC(C)=O)C(/C=N/Nc1ccccc1)=N/Nc1ccccc1 (centres undefined) | 59.4% (inactive)
5 | C=C(C)[C@@H]1C[C@H](O)Cc2cc(Cl)cc(Cl)c2N1 | 112% (inactive)
6 | CCCCCCCCCCCCCCCC1=NCC[N+]1(CCO)CCO | 44.9% (inactive)
7 | COC(=O)CCc1cc(O)c2c(c1)[C@@H](C(=O)OC)[C@H](c1ccc(O)c(O)c1)O2 | 9.9% (active)
8 | COc1cccc(-c2nc3sccn3c2-c2ccnc(NCCNS(=O)(=O)c3ccccc3)c2)c1 | -18.1% (active)
9 | CCc1ccc2c(c1)N(CCO)C1=C(C(=O)OC1)C2c1cccc(Cl)c1 (centres undefined) | -19.4% (active)
10 | CCO/C=N/S(=O)(=O)c1cc2c(cc1Cl)NC=NS2(=O)=O | 112% (inactive)
11 | COc1cc2nc(Nc3cccc(C(=O)O)c3)nc(N)c2cc1OC | 109% (inactive)
12 | C[C@@H]1O[C@@H](O[C@@H]2C[C@H](c3ccc4c(c3O)C(=O)C3=C(C4=O)[C@@]4(O)C(=O)C[C@](C)(O)C[C@@]4(O)C=C3)O[C@H](C)[C@H]2O)C[C@H](O)[C@@H]1O | 99.5% (inactive)
13 | O=C(O)c1nn(-c2ccc(Cl)cc2)nc1N1CCCC1 | 97% (inactive)
14 | O=C(COc1cccc(/C=C2\CSc3ccccc3C2=O)c1)c1ccc(Cl)cc1 | -48% (active)
15 | COc1ccc2c(c1)/C(=C\c1c[nH]c3ccc(OC)cc13)C(=O)N2 | 20.8% (inactive)
16 | Cc1c(C(=O)N[C@H](CO)Cc2ccccc2)[nH]c2ccc(Cl)cc2c1=O | 99.7% (inactive)
17 | c1ccc(CCNc2c3ccccc3nc3ccccc23)cc1 | 41.3% (inactive)
18 | CS(=O)(=O)Nc1cc(-c2ccc3ncnc(Nc4ccc5[nH]ncc5c4)c3c2)cnc1Cl | 55.5% (inactive)
19 | CC1(C)Cc2c(Br)c(Br)c(Br)c(OCC(O)CN3CCN(c4ccccn4)CC3)c2O1 (centres undefined) | 61.1% (inactive)
20 | CC(C)C[C@H](NC(=O)[C@H](Cc1ccccc1)n1ccc(N2CCCCC2)cc1=O)B(O)O | 1.9% (active)

Row | SMILES | growth
21 | CCOC(=O)c1sc(-c2ccc(OS(=O)(=O)c3ccccc3[N+](=O)[O-])c(C=O)c2)nc1C | 73.3% (inactive)
22 | OC(c1cc(-c2ccc(C(F)(F)F)cc2)nc(-c2ccc(C(F)(F)F)cc2)c1)C1CCCCN1 (centres undefined) | -61.8% (active)
23 | CC(Cc1cccc2ccccc12)C(N)=O (centres undefined) | 99.5% (inactive)
24 | CCCCCCCCCCCCCC[N+](C)(C)CCCCCCCCCCCCCC | 46.6% (inactive)
25 | Cc1ccc(-c2nc(SCC(=O)N3CCN(c4cc5c(cc4F)c(=O)c(C(=O)O)cn5C4CC4)CC3)nc(Cl)c2C#N)cc1 | 101% (inactive)
26 | COc1cc(/C=C2\CN(C)C/C(=C\c3cc(CN4CCCC4)c(O)c(OC)c3)C2=O)cc(CN2CCCC2)c1O | 43.3% (inactive)
27 | CN1C(=O)N(C)C2C1NN=c1s/c(=C\c3ccc(Br)cc3)c(=O)n12 (centres undefined) | -13.8% (active)
28 | NC(N)=NC(N)=Nc1cc2ccccc2c2ccccc12 | 28.8% (inactive)
29 | COc1ccc(OC)c(-c2c(C#N)c(-c3ccc(Cl)cc3)nc3c2c(-c2ccccc2)nn3-c2ccccc2)c1 | 99% (inactive)
30 | CN1CCN(Cc2ccc(NC(=O)c3ccc(C(C)(C)C)c(C#Cc4cnc5cccnn45)c3)cc2C(F)(F)F)CC1 | -17.4% (active)
31 | O=C(c1ccc(OCCN2CCCCC2)cc1)c1c(-c2ccc(O)cc2)sc2cc(O)ccc12 | 76.8% (inactive)
32 | CCOC(OCC)c1cnc2nc(NC(C)=O)[nH]c(=O)c2n1 | 123% (inactive)
33 | Cc1ccc(S(=O)(=O)Oc2ccc3sc4c(CO)ccc(NCCN(C)C)c4c(=O)c3c2)cc1 | -51.1% [100 µM] (active)
34 | O=C(c1c[nH]c2ccccc12)c1n[nH]c(=S)n1-c1ccc([N+](=O)[O-])cc1 | 61.4% (inactive)
35 | CCOC(=O)Cn1c(-c2nonc2NC(=O)c2ccccc2F)nc2ccccc21 | 35.1% (inactive)
36 | COc1ccc(CN2c3ccccc3Sc3ccccc32)c(F)c1 | -27% (active)
37 | COCCNC(C)=O | 107% (inactive)
38 | CNc1ccc(NC)c2c1C(=O)c1ccccc1C2=O | 87.3% (inactive)
39 | CC[C@@H](C(=O)[C@@H](C)[C@@H](O)[C@H](C)[C@@H]1O[C@@H]([C@@H](CC)C(=O)N(CC)CC)CC[C@@H]1C)C1O[C@]2(C=CC(=O)[C@]3(CC[C@@](C)([C@H]4CC[C@](O)(CC)[C@H](C)O4)O3)O2)[C@H](C)C[C@@H]1C (some centres undefined) | -36.4% (active)
